Reference: PubChem BioAssay
Inconclusive results are not listed. The source made the active and inactive calls. Cut-off read from the data, not from the text of the source, unless noted: active = inhibition above about 80%; inactive = the rest.

Tests used:
[1] = growth inhibition of DIPG glioma cells, dose response, cell-based, SU-DIPG-XVII, MIPE5.0, CellTiter-Glo, qHTS (AID 1347060; cut-off not given, nearly all actives have AC50 up to about 26 µM;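 note: cells exposed to compound for 48 hours before viability readout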); details: SU-DIPG-XVII viability, CellTiter-Glo ATP luminescence
[2] = growth inhibition of DIPG glioma cells, dose response, cell-based, SU-DIPG-XIII, MIPE5.0, CellTiter-Glo, qHTS (AID 1347064; cut-off not given, nearly all actives have AC50 up to about 23 µM;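 note: cells exposed to compound for 48 hours before the viability read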); details: SU-DIPG-XIII viability, CellTiter-Glo ATP luminescence
[3] = viability loss in pontine glioma line – cell-based, SU-DIPG-XXV, MIPE5.0, CellTiter-Glo, qHTS, dose response (AID 1347065; cut-off not given, nearly all actives have AC50 up to about 26 µM;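 note: cells exposed to compound for 48 hours before ATP readout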); details: CellTiter-Glo ATP luminescence
[4] = JHH-DIPG-1 glioma cell viability, MIPE5.0 library, CellTiter-Glo luminescence, qHTS (AID 1347067; cut-off not given, nearly all actives have AC50 up to about 26 µM;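 note: cells exposed to compound for 48 hours before readout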); details: JHH-DIPG-1 glioma viability, CellTiter-Glo ATP luminescence
[5] = SU-DIPG-XXV glioma cell viability, MIPE5.0 library, qHTS (AID 1347068; cut-off not given, nearly all actives have IC50 up to about 30 µM;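 note: cells exposed to compound for 48 hours before viability readout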)
[6] = sensitizers of A549 cells to miR-34 induction, primary screen, imaging, A549 dox-inducible miR-34, nuclei and caspase counts (AID 1347080;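 active = compounds whose cell count with miR-34 switched on is under 0.7 times the count with it off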); details: A549 miR-34 inducible, Hoechst nuclei count, 48 h
[7] = survival rescue of mitochondrial mutant cells in low glucose, primary screen, MELAS cybrids, Rieske KO mouse fibroblasts, CellTiter-Glo (AID 1508586;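 active = mean z-score across replicates of 1.96 or higher in either the MELAS or the Rieske mutant cell line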;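 note: z relative to plate mean and SD of compound and empty wells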)
[8] = LFS_MB_P medulloblastoma growth inhibition, cell-based, chromothripsis tumors, cisplatin or BGB combos (AID 1671449); details: LFS_MB_P medulloblastoma cells;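 note: cells exposed for 96 hours; 0% = vehicle DMSO and 100% = killing by high DMSO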
[9] = HDN33 neuroblastoma growth inhibition, cell-based, chromothripsis tumors, cisplatin or BGB combos (AID 1671450); details: HDN33 neuroblastoma cells, stronger effect = higher value;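 note: cells exposed to compound for four days; 0% = vehicle DMSO and 100% = cell killing by high DMSO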
[10] = ICB984 medulloblastoma cell growth inhibition, synergistic combos for chromothripsis tumors, cisplatin or BGB combos (AID 1671451; call rule not given here;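 note: cells exposed for 96 hours before readout; 0% = vehicle DMSO and 100% = killing by high DMSO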); details: ICB984 medulloblastoma cells, drug combinations, stronger effect = higher value
[11] = LFS_MB_1R medulloblastoma cell growth inhibition, synergistic combos for chromothripsis tumors, cisplatin or BGB combos (AID 1671452); details: LFS_MB_1R medulloblastoma cells, stronger effect = higher value;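 note: cells exposed for 96 hours before readout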
[12] = HTB85 osteosarcoma cell growth inhibition, synergistic combos for chromothripsis tumors, BGB or cisplatin IC20 combos (AID 1671453); details: HTB85 osteosarcoma cells, drug combinations, stronger effect = higher value;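 note: cells exposed for 96 hours before readout; 0% = vehicle DMSO and 100% = high DMSO killing control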
[13] = CRL2098 osteosarcoma cell growth inhibition, synergistic combos for chromothripsis tumors, BGB or cisplatin IC20 combos (AID 1671454); details: CRL2098 osteosarcoma cells, drug combinations, stronger effect = higher value;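 note: cells exposed for 96 h before readout; 0% = vehicle DMSO and 100% = killing by high DMSO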
[14] = HD-MB03 medulloblastoma cell growth inhibition, synergistic combos for chromothripsis tumors, BGB or cisplatin IC20 combos (AID 1671455; in the data active = inhibition above about 83%;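 note: 0% = vehicle DMSO and 100% = high DMSO as cytotoxic control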); details: HD-MB03 medulloblastoma cells, stronger effect = higher value
[15] = UWB1.289 ovarian carcinoma cell growth inhibition, synergistic combos for chromothripsis tumors, BGB or cisplatin combos (AID 1671456); details: UWB1.289 ovarian carcinoma cells, stronger effect = higher value;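 note: cells exposed to compound for four days; 0% = vehicle DMSO and 100% = killing by high DMSO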
[16] = MDA-MB-436 breast carcinoma cell growth inhibition, synergistic combos for chromothripsis tumors, BGB or cisplatin combos (AID 1671458; call rule not given here;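 note: cells exposed for 96 hours; 0% = vehicle DMSO and 100% = killing by high DMSO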); details: MDA-MB-436 breast carcinoma growth inhibition, drug combinations, stronger effect = higher value
[17] = growth inhibition of BT084 medulloblastoma cells, cell-based, ICGC_MB145, cisplatin and BGB IC40 combos (AID 1671461); details: drug combinations, stronger effect = higher value;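 note: cells exposed to drugs for 96 hours; 0% = vehicle DMSO and 100% = high DMSO full killing control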
[18] = growth inhibition of RCMB18 medulloblastoma cells, cell-based, cisplatin and BGB IC40 combos (AID 1671462); details: stronger effect = higher value;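 note: cells exposed to compound for four days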
[19] = growth inhibition of CRL1545 osteosarcoma cells, cell-based, cisplatin and BGB IC20 combos (AID 1671464); details: stronger effect = higher value;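 note: cells exposed to compound for 96 hours before readout; 0% = vehicle DMSO and 100% = high DMSO killing control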
[20] = stronger effect = lower value, cell number ratio, induced over uninduced
[21] = measured here: relative caspase fold change +Dox/-Dox
[22] = measured here: total cells with miR-34 induction, stronger effect = lower value
[23] = measured here: total cells without miR-34 induction
[24] = MELAS cybrid survival, CellTiter-Glo 48 h, stronger effect = higher value
[25] = Rieske KO mouse fibroblast survival, CellTiter-Glo 72 h
[26] = measured here: combination with BGB IC40, at 0.05 µM
[27] = measured here: with BGB IC20 combination, at 0.5 µM
[28] = measured here: with cisplatin IC20 combination, at 0.5 µM
[29] = measured here: combination with cisplatin, at 0.5 µM

## CC(=O)Nc1ccc(C(=O)Nc2ccccc2N)cc1
[1]
  AC50: 13.2 µM (active)
[2]
  AC50: 9.34 µM (active)
[3]
  AC50: 9.34 µM (active)
[4]
  AC50: 10.5 µM (active)
[5]
  IC50: 10.5 µM (active)
[6]; [20]
  fold change: 0.986 (inactive)
[6]; [21]
  fold change: 1.15
[6]; [22]
  cell count: 4760
[6]; [23]
  cell count: 4820
[7]; [24]
  z-score: -0.168 (inactive)
[7]; [25]
  z-score: -0.712
[8]; at 0.5 µM, stronger effect = higher value
  inhibition: 88.2% (active)
[8]; measured here: combination with BGB IC20, at 0.005 µM
  inhibition: -32.9%
[8]; measured here: combination with BGB IC40, at 0.005 µM
  inhibition: 90.3%
[8]; [26]
  inhibition: -22.7%
[8]; measured here: combination with cisplatin, at 0.5 µM, stronger effect = higher value
  inhibition: 113%
[8]; measured here: combination with cisplatin, at 5 µM, stronger effect = higher value
  inhibition: 85.2%
[9]; BGB combo, at 5 µM
  inhibition: 47.2%
[9]; at 0.5 µM
  inhibition: 8.49% (inactive)
[9]; cisplatin combo, at 5 µM
  inhibition: 53.7%
[9]; [27]
  inhibition: 4.99%
[9]; [28]
  inhibition: 18.6%
[9]; single agent, at 5 µM
  inhibition: 41.8%
[10]; BGB IC20 combo, at 0.005 µM
  inhibition: -11.5%
[10]; BGB IC40 combo, at 0.005 µM
  inhibition: -4.35%
[10]; BGB IC40 combo, at 0.05 µM
  inhibition: 23.2%
[10]; at 0.5 µM
  inhibition: -24.7% (inactive)
[10]; cisplatin combo, at 0.05 µM
  inhibition: 19.5%
[10]; cisplatin combo, at 0.5 µM
  inhibition: -38.2%
[10]; cisplatin combo, at 5 µM
  inhibition: -5.64%
[10]; measured here: 5 uM single agent, at 5 µM
  inhibition: -13.9%
[11]; at 0.5 µM
  inhibition: -13.9% (inactive)
[11]; [26]
  inhibition: -36.6%
[11]; [29]
  inhibition: -17.4%
[11]; measured here: combination with cisplatin, at 5 µM
  inhibition: 75.4%
[12]; at 0.5 µM
  inhibition: 3.06% (inactive)
[12]; measured here: with BGB IC20, at 0.5 µM
  inhibition: 23.1%
[12]; measured here: with BGB IC20, at 5 µM
  inhibition: 53.4%
[12]; measured here: with cisplatin IC20, at 0.5 µM
  inhibition: -11.1%
[12]; measured here: with cisplatin IC20, at 5 µM
  inhibition: 56.6%
[12]; single agent, at 5 µM
  inhibition: 37.1%
[13]; at 0.5 µM
  inhibition: -31.5% (inactive)
[13]; measured here: combination with BGB at IC20, at 0.5 µM
  inhibition: -48.1%
[13]; measured here: combination with cisplatin at IC20, at 0.5 µM
  inhibition: -8.49%
[14]; at 0.5 µM
  inhibition: -2.82% (inactive)
[14]; measured here: combo with BGB at IC20, at 0.5 µM
  inhibition: -7.4%
[14]; measured here: combo with cisplatin at IC20, at 0.5 µM
  inhibition: -4.11%
[15]; at 0.5 µM
  inhibition: 0.73% (inactive)
[15]; measured here: inhibition with BGB combination, at 0.05 µM
  inhibition: -12.2%
[15]; measured here: inhibition with cisplatin combination, at 0.05 µM
  inhibition: -6.67%
[16]; at 0.5 µM
  inhibition: -2.64% (inactive)
[16]; measured here: BGB combination, at 0.5 µM
  inhibition: 6.02%
[16]; measured here: BGB combination, at 5 µM
  inhibition: 12.4%
[16]; measured here: cisplatin combination, at 0.5 µM
  inhibition: -26.9%
[16]; measured here: cisplatin combination, at 5 µM
  inhibition: 14.4%
[17]; at 0.5 µM
  inhibition: 25.3% (inactive)
[17]; cisplatin combination, at 0.5 µM
  inhibition: 14.2%
[17]; cisplatin combination, at 5 µM
  inhibition: 63.9%
[17]; measured here: BGB IC40 combination 0.05 uM, at 0.05 µM
  inhibition: -33.4%
[17]; single agent, at 5 µM
  inhibition: 40.7%
[18]; at 0.5 µM
  inhibition: 16.2% (inactive)
[18]; cisplatin combo, at 5 µM
  inhibition: 82.6%
[18]; measured here: BGB IC40 combination, at 0.05 µM
  inhibition: -4.7%
[18]; [29]
  inhibition: 20.8%
[18]; single agent, at 5 µM
  inhibition: 47.6%
[19]; at 0.5 µM
  inhibition: 35.2% (inactive)
[19]; [27]
  inhibition: 11.6%
[19]; [28]
  inhibition: 46.2%
[19]; single agent, at 0.05 µM
  inhibition: -7.31%
[19]; single agent, at 5 µM
  inhibition: 44%

## C=CC(=O)Nc1ccc2ncnc(Nc3cccc(Br)c3)c2c1
[1]
  AC50: 10.5 µM (active)
[2]
  AC50: 18.6 µM (active)
[3]
  AC50: 9.34 µM (active)
[4]
  AC50: 13.2 µM (active)
[5]
  IC50: 4.68 µM (active)
[6]; [20]
  fold change: 0.91 (inactive)
[6]; [21]
  fold change: 0.865
[6]; [22]
  cell count: 3490
[6]; [23]
  cell count: 3830
[7]; [24]
  z-score: -0.254 (inactive)
[7]; [25]
  z-score: -0.0488
